Screening results deposited in PubChem BioAssay by Broad Institute.
This is a sample that favours compounds with a hit; in the whole collection about 4% have one here.
ERAP1 HTS inh: ERAP1 (human) enzyme inhibition | recombinant ERAP1, Leu-AMC fluorescence, 60 min | inhibition, % at 10.7 µM | hit rate 0.15% among 340,000;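 active = mean replicate inhibition of at least 30%, or all replicates individually reaching that 30% level; inactive = mean below 30% and not every replicate reaching it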
AF4-AF9 inh: inhibitors of human MLL-AF4/AF9 interaction; AlphaScreen, biotin-AF4 peptide binding to FLAG-AF9; inhibition, % at 10 µM; hit rate 0.47% among 350,000; AID 651704;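 active = every replicate reaching a set inhibition limit, whatever the replicate mean, cut at about 25% in these data; inconclusive = mean inhibition reaches that limit but some replicates miss it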
Target sequence (P42568 whole entry, looked up): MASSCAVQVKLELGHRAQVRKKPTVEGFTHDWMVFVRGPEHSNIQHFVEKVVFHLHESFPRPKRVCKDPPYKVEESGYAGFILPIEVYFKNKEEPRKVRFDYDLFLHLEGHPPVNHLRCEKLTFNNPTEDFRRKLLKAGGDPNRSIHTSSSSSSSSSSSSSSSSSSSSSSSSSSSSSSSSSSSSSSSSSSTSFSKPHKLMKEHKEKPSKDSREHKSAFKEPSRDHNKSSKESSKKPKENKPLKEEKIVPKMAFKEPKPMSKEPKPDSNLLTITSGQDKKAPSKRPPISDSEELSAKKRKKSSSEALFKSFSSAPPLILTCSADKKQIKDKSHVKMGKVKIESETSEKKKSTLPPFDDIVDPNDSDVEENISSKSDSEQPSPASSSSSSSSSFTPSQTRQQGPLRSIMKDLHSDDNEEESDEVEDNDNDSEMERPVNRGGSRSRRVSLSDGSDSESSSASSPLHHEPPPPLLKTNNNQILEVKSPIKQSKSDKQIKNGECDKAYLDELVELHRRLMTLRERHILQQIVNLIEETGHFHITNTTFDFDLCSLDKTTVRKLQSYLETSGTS
RAD52 inh: inhibitors of human RAD52 DNA annealing; P43351; recombinant RAD52 DNA annealing, FRET fluorescence; inhibition, % at 18.7 µM; hit rate 0.46% among 360,000; AID 651710;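 active = every replicate showing at least 50% inhibition; inconclusive = mean inhibition at least 50% but not in every replicate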
DENV2 CPE: inhibitors of DENV2 cytopathic effect; DENV2-infected cells, cytopathic effect rescue, plate reader; CPE inhibition, % at 9.99 µM; hit rate 1.7% among 350,000; in the data active = CPE inhibition above about 20%, passing the limit was not always enough; inconclusive = no clear call, values can overlap the other calls; tested in BHK-21 cells
FGF22 binding: FGF22 (human) thermal shift binding. Q9HCT0. recombinant FGF22 thermal shift, SYPRO orange fluorescence; percent of sucrose octasulfate shift, DMSO zero. activity (Tm shift, normalised), % at 9.99 µM. hit rate 1.5% among 340,000. AID 651658;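 active = mean Tm shift, scaled 0 neutral to 100 positive control, at about 1.3% or above, every replicate too, limit read from the data; inconclusive = no clear call, values can overlap the other calls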
Numbers stand for hits.

Screening COc1ccc2c3c([nH]c2c1)[C@H](CO)N(C(=O)c1cccc(F)c1)CC31CN(S(=O)(=O)c2cccs2)C1 returned AF4-AF9 inh inactive and DENV2 CPE inconclusive.
Screening O=C(NNC(=O)C12CC3CC(CC(C3)C1)C2)c1cccc([N+](=O)[O-])c1 returned ERAP1 HTS inh inactive, AF4-AF9 inh inactive, RAD52 inh inactive, DENV2 CPE 20.3 and FGF22 binding inactive.
`CC(C)NC(=O)N1CCCCN2[C@H](CO)[C@H](c3ccc(C#CC4CC4)cc3)[C@H]2C1` gave ERAP1 HTS inh inactive, AF4-AF9 inh inactive, RAD52 inh inactive, DENV2 CPE 66.2 and FGF22 binding inactive.
For CN1CCCN(Cc2nc(-c3cccc(C(F)(F)F)c3)no2)CC1 the results were ERAP1 HTS inh inactive, AF4-AF9 inh inactive, RAD52 inh inactive, DENV2 CPE inactive and FGF22 binding 43.
For N#C[C@@H]1[C@@H](c2ccc(C#Cc3ccccc3F)cc2)[C@H](CO)N1C(=O)C1CCCCC1 the results were ERAP1 HTS inh inactive, AF4-AF9 inh inactive, RAD52 inh inactive, DENV2 CPE inactive and FGF22 binding inactive.
`CC(=NNC(=O)c1ccncc1)c1ccccc1Cl` gave ERAP1 HTS inh inactive, AF4-AF9 inh inactive, RAD52 inh inactive, DENV2 CPE inactive and FGF22 binding inactive.
`Cc1ccccc1S(=O)(=O)N1C[C@@H](O)COC[C@H]2O[C@@H](CC(=O)N3CCC(Cc4ccccc4)CC3)CC[C@@H]21` gave ERAP1 HTS inh inactive, AF4-AF9 inh inactive, RAD52 inh inactive, DENV2 CPE inactive and FGF22 binding inactive.
For O=C(Oc1ccccc1C(=O)Oc1ccccc1)c1cccnc1 the results were ERAP1 HTS inh inactive, AF4-AF9 inh inactive, RAD52 inh inactive, DENV2 CPE inactive and FGF22 binding 43.
Screening Cc1nc(Cl)sc1C(=O)Nc1cc(F)cc(F)c1 returned ERAP1 HTS inh inactive, AF4-AF9 inh inactive, RAD52 inh inactive, DENV2 CPE inactive and FGF22 binding inactive.
Cc1ccc(-c2nn(-c3ccccc3Cl)cc2C(=O)NCC2CCCO2)cc1 (centres undefined) was read as ERAP1 HTS inh inactive, AF4-AF9 inh inactive, RAD52 inh inactive, DENV2 CPE 30.2 and FGF22 binding inactive.
Screening CCCC(=O)Nc1ccc2nn(-c3ccc(OC)cc3)nc2c1 returned ERAP1 HTS inh inactive, AF4-AF9 inh inactive, RAD52 inh inactive, DENV2 CPE 26 and FGF22 binding inactive.
Screening O=C1CN(C(=O)COC(=O)/C=C/c2ccc(S(=O)(=O)N3CCOCC3)cc2)c2ccccc2N1 returned ERAP1 HTS inh inactive, AF4-AF9 inh inactive, RAD52 inh inactive, DENV2 CPE inactive and FGF22 binding inactive.
For C[C@@H]1CN([C@@H](C)CO)C(=O)c2cc(NC(=O)CCC(F)(F)F)ccc2O[C@@H](C)CCCCO[C@H]1CN(C)C(=O)Nc1cccc2ccccc12 the results were DENV2 CPE 25.8 and FGF22 binding inactive.
`COc1cccc(C#Cc2ccc([C@H]3[C@H](CO)N4C(=O)CN(S(=O)(=O)c5ccccc5C)C[C@@H]34)cc2)c1` gave ERAP1 HTS inh inactive, AF4-AF9 inh inactive, RAD52 inh inactive, DENV2 CPE inactive and FGF22 binding inactive.
Screening CC(C)C#Cc1ccc2c(c1)O[C@H](CN(C)C(=O)NC(C)C)[C@@H](C)CN([C@@H](C)CO)S2(=O)=O returned DENV2 CPE inactive and FGF22 binding inactive.
`CCC(=O)N(C)C[C@@H]1Oc2cc(C#CC3CCCC3)ccc2S(=O)(=O)N([C@H](C)CO)C[C@@H]1C` gave ERAP1 HTS inh inactive, AF4-AF9 inh inactive, RAD52 inh inactive, DENV2 CPE inactive and FGF22 binding inactive.
`CCCNC(=O)N1CC2(C1)[C@H](c1ccccc1)[C@H](CO)N2C(=O)C1CC1` gave ERAP1 HTS inh inactive, AF4-AF9 inh inactive, RAD52 inh inactive, DENV2 CPE inactive and FGF22 binding inactive.
CC1(C)Cc2c(sc(NC(=O)C3CC(Cl)=CCC3C(=O)O)c2C#N)CO1 (centres undefined) was read as ERAP1 HTS inh inactive, AF4-AF9 inh inactive, RAD52 inh inactive, DENV2 CPE inactive and FGF22 binding 43.3.
Screening O=C(/C=C/NNC(=O)c1ccc(Cl)cc1)c1ccccc1 returned ERAP1 HTS inh inactive, AF4-AF9 inh inactive, RAD52 inh inactive, DENV2 CPE inactive and FGF22 binding 44.
O=C(C[C@H]1C=C[C@H](NC(=O)C2CCOCC2)[C@@H](CO)O1)Nc1nccs1 was read as ERAP1 HTS inh inactive, AF4-AF9 inh inactive, RAD52 inh inactive and DENV2 CPE inactive.
For COc1ccc2c3c(n(C)c2c1)[C@@H](CO)N(Cc1ccccc1F)CC31CCN(C(=O)C2CCC2)CC1 the results were RAD52 inh inactive, DENV2 CPE inactive and FGF22 binding inactive.
`COCCn1c(N)c(Sc2ccc(C)cc2)c(=O)[nH]c1=O` gave ERAP1 HTS inh inactive, AF4-AF9 inh inactive, RAD52 inh inactive, DENV2 CPE inactive and FGF22 binding inactive.
For CCOc1ccccc1NC(=O)CCS(=O)(=O)c1ccc(OC)cc1 the results were ERAP1 HTS inh inactive, AF4-AF9 inh inactive, RAD52 inh inactive, DENV2 CPE inactive and FGF22 binding 43.9.
`NC(=O)C1CCN(C(=O)C2CC(=O)N(c3ccc4c(c3)OCCO4)C2)CC1` (centres undefined) gave ERAP1 HTS inh inactive, AF4-AF9 inh inactive, RAD52 inh inactive, DENV2 CPE 24.3 and FGF22 binding inactive.
C[C@H](NC(=O)C[C@H]1CC[C@H](NC(=O)CN2CCOCC2)[C@@H](CO)O1)c1ccccc1 was read as ERAP1 HTS inh inactive, AF4-AF9 inh inactive, RAD52 inh inactive, DENV2 CPE inconclusive and FGF22 binding inactive.
`CN(C)C(CNC(=O)c1ccc(S(=O)(=O)N(C)C)cc1)Cc1ccccc1` (centres undefined) gave ERAP1 HTS inh inactive, AF4-AF9 inh inactive, RAD52 inh inactive, DENV2 CPE inactive and FGF22 binding 43.
For C[C@@H]1CN([C@@H](C)CO)C(=O)Cc2cc(NS(=O)(=O)c3cn(C)cn3)ccc2O[C@H]1CN(C)Cc1ccccc1 the results were ERAP1 HTS inh inactive, AF4-AF9 inh inactive, RAD52 inh inactive, DENV2 CPE 25.3 and FGF22 binding inactive.
`COc1cc(-c2cnc3c(NC(C)=O)cc(-c4ccccc4CN(C)C)cn23)cc(OC)c1OC` gave ERAP1 HTS inh inactive, AF4-AF9 inh inactive, RAD52 inh inactive, DENV2 CPE 24.9 and FGF22 binding inactive.
`Fc1cccc(CN2C[C@@H]3N[C@H](C2)[C@@H]3c2ccc(-c3cccc(F)c3)cc2)c1` gave ERAP1 HTS inh inactive, AF4-AF9 inh inactive, RAD52 inh 86.3 and DENV2 CPE inactive.
`COc1ccc(S(=O)(=O)Nc2ccc3c(c2)C(=O)N([C@H](C)CO)C[C@@H](C)[C@@H](CN(C)Cc2ccc4c(c2)OCO4)OCCCC[C@@H](C)O3)cc1` gave ERAP1 HTS inh inactive, AF4-AF9 inh inactive, RAD52 inh inactive, DENV2 CPE 21 and FGF22 binding inactive.
COC(=O)C(CCSC)NC(=O)c1cc2c(n(-c3ccccc3)c1=O)CCCC2=O (centres undefined) was read as ERAP1 HTS inh inactive, AF4-AF9 inh inactive, RAD52 inh inactive, DENV2 CPE inactive and FGF22 binding inactive.
